# According to PubChem BioAssay:
# Activity calls are given as the source filed them.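 The calls were made as follows, unless noted: active = normalized viability below 100% at a tested concentration; inactive = the rest.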
# Experiments:
# [1] = drug combination growth inhibition, ovarian cancer – cell-based, oncology-focused library, rucaparib conditional, profiling panel (AID 1508598); settings: patient-derived ovarian cancer cells, CellTiter-Glo viability, 144 h, stronger effect = lower value
# [2] = growth inhibition, single agent or in combination, cell-based, chromothripsis tumors, cisplatin or BGB combos (AID 1671449; in the data active = inhibition above about 80%;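 also: cells exposed for 96 hours; 0% = vehicle DMSO and 100% = killing by high DMSO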); settings: LFS_MB_P medulloblastoma cells
# [3] = growth inhibition, single agent and combos, cell-based, chromothripsis tumors, cisplatin or BGB combos (AID 1671450; in the data active = inhibition above about 80%;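 also: cells exposed to compound for four days; 0% = vehicle DMSO and 100% = cell killing by high DMSO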); settings: HDN33 neuroblastoma cells, stronger effect = higher value
# [4] = growth inhibition, single agents and combos, ICB984, cell-based, cisplatin or BGB combos, synergistic combos for chromothripsis tumors (AID 1671451; call rule not given here;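 also: cells exposed for 96 hours before readout; 0% = vehicle DMSO and 100% = killing by high DMSO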); settings: ICB984 medulloblastoma cells, drug combinations, stronger effect = higher value
# [5] = growth inhibition, single agents and combos, HTB85, cell-based, BGB or cisplatin IC20 combos, synergistic combos for chromothripsis tumors (AID 1671453; in the data active = inhibition above about 80%;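 also: cells exposed for 96 hours before readout; 0% = vehicle DMSO and 100% = high DMSO killing control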); settings: HTB85 osteosarcoma cells, drug combinations, stronger effect = higher value
structure (smiles),measurement,setting,value
Nc1ccc(-c2ccc3ncc4ccc(=O)n(-c5cccc(C(F)(F)F)c5)c4c3c2)cn1,viability,"[1]; at 0.313 µM, OCI-C5x cells, with rucaparib 10 µM, 100% = cells with rucaparib alone",109% (inactive)
same,viability,"[1]; at 0.313 µM, OCI-C5x cells, without rucaparib",89.4% (active)
same,viability,"[1]; at 0.313 µM, OCI-P5x cells, with rucaparib 20 µM, 100% = cells with rucaparib alone",73.5% (active)
same,viability,"[1]; at 0.313 µM, OCI-P5x cells, without rucaparib",65.9% (active)
same,viability,"[1]; at 1.25 µM, OCI-C5x cells, with rucaparib 10 µM, 100% = cells with rucaparib alone",62.2% (active)
same,viability,"[1]; at 1.25 µM, OCI-C5x cells, without rucaparib",70.5% (active)
same,viability,"[1]; at 1.25 µM, OCI-P5x cells, with rucaparib 20 µM, 100% = cells with rucaparib alone",67.9% (active)
same,viability,"[1]; at 1.25 µM, OCI-P5x cells, without rucaparib",54.1% (active)
same,viability,"[1]; at 5 µM, OCI-C5x cells, with rucaparib 10 µM, 100% = cells with rucaparib alone",33.1% (active)
same,viability,"[1]; at 5 µM, OCI-C5x cells, without rucaparib",29.5% (active)
same,viability,"[1]; at 5 µM, OCI-P5x cells, with rucaparib 20 µM, 100% = cells with rucaparib alone",10.8% (active)
same,viability,"[1]; at 5 µM, OCI-P5x cells, without rucaparib",14.6% (active)
same,inhibition,"[2]; at 0.5 µM, stronger effect = higher value",5.33% (inactive)
same,inhibition,"[2]; measured here: combination with BGB IC20, at 0.005 µM",-20%
same,inhibition,"[2]; measured here: combination with BGB IC40, at 0.005 µM",59.9%
same,inhibition,"[2]; measured here: combination with BGB IC40, at 0.05 µM",-36.1%
same,inhibition,"[2]; measured here: combination with cisplatin, at 0.5 µM, stronger effect = higher value",3.19%
same,inhibition,"[2]; measured here: combination with cisplatin, at 5 µM, stronger effect = higher value",92.6%
same,inhibition,"[3]; BGB combo, at 5 µM",89.3%
same,inhibition,[3]; at 0.5 µM,32.1% (inactive)
same,inhibition,"[3]; cisplatin combo, at 5 µM",93.5%
same,inhibition,"[3]; measured here: with BGB IC20 combination, at 0.5 µM",14.7%
same,inhibition,"[3]; measured here: with cisplatin IC20 combination, at 0.5 µM",43.5%
same,inhibition,"[3]; single agent, at 5 µM",91.8%
same,inhibition,"[4]; BGB IC20 combo, at 0.005 µM",18.5%
same,inhibition,"[4]; BGB IC40 combo, at 0.005 µM",13.6%
same,inhibition,"[4]; BGB IC40 combo, at 0.05 µM",80.5%
same,inhibition,[4]; at 0.5 µM,-14.5% (inactive)
same,inhibition,"[4]; cisplatin combo, at 0.05 µM",79.9%
same,inhibition,"[4]; cisplatin combo, at 0.5 µM",-13.5%
same,inhibition,"[4]; cisplatin combo, at 5 µM",-13.1%
same,inhibition,"[4]; measured here: 5 uM single agent, at 5 µM",-7.65%
same,inhibition,[5]; at 0.5 µM,27.1% (inactive)
same,inhibition,"[5]; measured here: with BGB IC20, at 0.5 µM",35.5%
same,inhibition,"[5]; measured here: with BGB IC20, at 5 µM",78%
same,inhibition,"[5]; measured here: with cisplatin IC20, at 0.5 µM",16.8%
same,inhibition,"[5]; measured here: with cisplatin IC20, at 5 µM",94.9%
same,inhibition,"[5]; single agent, at 5 µM",79.3%
